PNC assembly inh: perinucleolar compartment assembly inhibition. PC3M PTB-GFP, PNC prevalence imaging, 16 h; active compounds read low. AID 2417. activity change (PNC), negative = inhibition, % at 10 µM. 140,000 tested, 3.1% active;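 active = readout at or below -70, meaning at least 70% loss of cells showing the perinucleolar compartment, a nuclear body marking cancer cells; inconclusive = readout between -30 and a set limit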
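Read-out is percentage of cells bearing a perinucleolar compartment, from automated 20x imaging of fixed, Hoechst-stained PC3M PTB-GFP cells. Cells were seeded 4 h, then exposed 16 h to compound (23 nl of library stock) in duplicate plates.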
12-hLO inh: blocks human 12-lipoxygenase activity. purified 12-hLO, xylenol orange hydroperoxide absorbance. Potency, µM (doses to about 57.1 µM), most hits filed as inhibitors. 150,000 tested, 0.12% active. AID 1452; also: nearly all actives have a fitted effect of over 55% in size
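Hydroperoxide formation by human 12-lipoxygenase from 40 uM arachidonic acid was followed colorimetrically via ferric-xylenol orange complex, using the 573/405 nm absorbance ratio. Enzyme concentration was 150 nM, with 30 min reaction at room temperature.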
ALOX15B inhib: inhibitors of human 15-lipoxygenase 2 (ALOX15B). O15296. purified 15hLO-2, xylenol orange hydroperoxide absorbance. Potency, µM (highest dose often 57.1 µM), hits mostly inhibitors. 110,000 tested, 0.56% active. AID 881; also: nearly all actives have a fitted effect of over 60% in size
Target sequence (O15296 whole entry, looked up): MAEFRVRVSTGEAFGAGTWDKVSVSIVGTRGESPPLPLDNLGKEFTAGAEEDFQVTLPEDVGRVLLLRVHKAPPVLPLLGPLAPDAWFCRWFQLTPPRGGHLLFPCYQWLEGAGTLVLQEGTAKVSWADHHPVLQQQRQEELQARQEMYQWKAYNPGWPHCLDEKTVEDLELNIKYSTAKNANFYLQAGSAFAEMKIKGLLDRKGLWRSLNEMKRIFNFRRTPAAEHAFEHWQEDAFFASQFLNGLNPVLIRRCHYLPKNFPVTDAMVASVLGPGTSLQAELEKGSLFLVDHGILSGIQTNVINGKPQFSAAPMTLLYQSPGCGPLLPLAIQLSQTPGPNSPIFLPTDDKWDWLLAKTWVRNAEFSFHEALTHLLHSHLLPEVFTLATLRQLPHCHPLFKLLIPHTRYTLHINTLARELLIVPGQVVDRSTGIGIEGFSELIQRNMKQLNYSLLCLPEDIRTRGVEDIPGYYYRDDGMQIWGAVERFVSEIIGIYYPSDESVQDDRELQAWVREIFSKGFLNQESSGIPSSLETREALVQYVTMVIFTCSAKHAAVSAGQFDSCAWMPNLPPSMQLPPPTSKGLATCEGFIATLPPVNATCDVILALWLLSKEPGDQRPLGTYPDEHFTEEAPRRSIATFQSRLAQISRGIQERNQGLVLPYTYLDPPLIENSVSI
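Purified human 15hLO-2 (50 nM) preincubated 15 min with compound, then 45 uM arachidonic acid for 90 min at RT in 25 mM Hepes pH 7.5, 0.01% Triton X-100. Hydroperoxide detected by Fe-xylenol orange; 573/405 nm absorbance ratio.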
Each line names hits and unclear results; the compound was inactive in the other large screens. The list is not random: actives were taken first. Their share in the collection is about 3.2%. Unless noted, calls follow the shape of the dose curve; as a rule, active = well fitted curve in the direction sought with a large enough effect; inconclusive = small, poorly fitted or top-dose-only effect, or another doubt; inactive = no such curve, though single readings can be large; an effect the other way counts as inactive or inconclusive.

CCc1ccccc1NC(=O)C(C#N)Cc1cccnc1 (stereo unspecified)	PNC assembly inh -82 (no result: ALOX15B inhib)
COc1cc(C2C(C#N)=C(C)NC3=C2C(=O)c2ccccc23)cc(OC)c1OC (stereo unspecified)	PNC assembly inh -116
CCOC(=O)c1c(C)nc2sc3c(c2c1-c1ccc(OC)cc1)NC(c1ccc(OC)cc1)NC3=O (stereo unspecified)	none
Cc1cc(N2CCC(C)CC2)nc(-n2nc(C)cc2C)n1	PNC assembly inh -96
O=C(CSc1nc2ccccc2c(=O)n1CCCO)NCc1ccccc1	none
N#CCSc1nnc(COc2cccc3ccccc23)n1-c1cccc(Cl)c1	PNC assembly inh -80.1
COCCn1c(=O)c(-c2ccc(OC)cc2)nc2cnc(Oc3ccccc3)nc21	none (no result: PNC assembly inh)
CCC(C(=O)NC(C)CCc1ccccc1)n1nc(C)n2c(cc3occc32)c1=O (stereo unspecified)	PNC assembly inh inconclusive
O=C(Cn1cc2c(n1)CCCCC2)N1CCCCC1	PNC assembly inh -119 (no result: ALOX15B inhib)
C/C(Cl)=C\CNC(C)c1ccccc1 (stereo unspecified)	none
CCOc1ccc(CNC(=S)N/N=C/c2cccnc2)cc1	PNC assembly inh inconclusive (no result: ALOX15B inhib)
COc1ccc(NC(=O)N2CC3(CCN(C(=O)c4cc(C(F)(F)F)cc(C(F)(F)F)c4)CC3)C2)cc1	none (no result: PNC assembly inh)
Cc1ccc(C(=O)N2CCN(c3ccc(NC(=O)CSc4ccc(Cl)cc4)cc3)CC2)cc1	PNC assembly inh -113.4 (no result: ALOX15B inhib)
CCC(C(=O)NC(C)CCc1ccco1)n1nc(C)n2c(cc3occc32)c1=O (stereo unspecified)	PNC assembly inh -100 (no result: ALOX15B inhib)
COc1ccc(C(c2nnnn2Cc2ccccc2)N2CCN(c3ccccc3)CC2)cc1 (stereo unspecified)	none
CCC1C(=O)CC(c2ccco2)NC1c1ccco1 (stereo unspecified)	PNC assembly inh -100.0 (no result: ALOX15B inhib)
COc1cccc(/C=N/NC(=O)C(=O)Nc2ccccc2OC(F)(F)C(F)F)c1O	none (no result: ALOX15B inhib)
CCCCNCc1cc(OC)c(OCC(N)=O)cc1Br	PNC assembly inh -100 (no result: ALOX15B inhib)
COc1ccc(CCC(C)Nc2ccccc2F)cc1 (stereo unspecified)	none (no result: ALOX15B inhib)
O=C(CSc1nc2cccnc2n1Cc1ccccc1)NCc1ccco1	none
COc1ccc(C2C(Oc3ccccc3)C(=O)N2c2cc(C)ccc2C)cc1OC (stereo unspecified)	PNC assembly inh -89
CC[C@@]1(O)C(=O)COc2c1cc1n(c2=O)Cc2c-1nc1cccc(C(C)C)c1c2[Si](C)(C)C	none (no result: PNC assembly inh)
CS(=O)(=O)N1CCN(c2ccc(Cl)cc2[N+](=O)[O-])CC1	PNC assembly inh inconclusive (no result: ALOX15B inhib)
O=[N+]([O-])c1ccc(N2N=C(c3ccco3)CC2c2ccccc2)cc1 (stereo unspecified)	ALOX15B inhib 13µM
N#CCSc1nnc(COc2cccc3ccccc23)n1-c1ccccc1	none
CCCCCCCC/C=C\CCCCCCCC(=O)N[C@@H](CO)Cc1ccc(O)cc1	none (no result: PNC assembly inh)
COc1cccc(/C=N/n2c(-c3ccco3)nc3ccccc3c2=O)c1	none (no result: ALOX15B inhib)
Cc1cc2cc(CNC(=S)Nc3ccc(OC(F)(F)F)cc3)ccc2[nH]1	none (no result: ALOX15B inhib)
CS(=O)(=O)N1CCN(c2ccc(NC(=O)CSc3ccc(Cl)cc3)cc2)CC1	none
Cc1cccc(NC(=O)CCNC(=O)c2ccco2)c1	none (no result: ALOX15B inhib)
COc1cc(/C=C/c2ccccc2)oc(=O)c1	none (no result: PNC assembly inh)
COc1ccccc1[C@@H]1C(c2ccc(F)cc2)=NN(c2ccc(Br)cc2)[C@H]1C(=O)N1CCOC1=O	none (no result: PNC assembly inh)
N#C/C(=C(/O)COC(=O)CSc1ccc2ccccc2c1)c1nc2ccccc2[nH]1	PNC assembly inh -80 (no result: ALOX15B inhib)
COc1ccccc1C1=NOC(Cn2c(=O)c3c(ncn3C)n(C)c2=O)C1 (stereo unspecified)	PNC assembly inh inconclusive
Cc1ccccc1Cn1cc(NC(=O)COc2ccccc2)cn1	PNC assembly inh inconclusive
CC(C)CC(=O)N1CCN(S(=O)(=O)c2ccc(F)cc2)CC1	PNC assembly inh -119
CC(CC1C(C#N)=C(N)SC(N)=C1C#N)c1ccccc1 (stereo unspecified)	ALOX15B inhib 20µM
O=C(NC(=S)Nc1ccccc1N1CCCC1)c1ccc(-c2cccc([N+](=O)[O-])c2)o1	12-hLO inh inconclusive, ALOX15B inhib 7.9µM
COc1ccc(Oc2ncc3ncc(=O)n(Cc4cccs4)c3n2)cc1	none (no result: PNC assembly inh)
C/C(=N\NC(=S)NC1CCCCC1)c1ccccc1	PNC assembly inh -100, 12-hLO inh inconclusive (no result: ALOX15B inhib)
CNCC(O)Cn1c(C(F)(F)F)nc2ccccc21 (stereo unspecified)	PNC assembly inh -100.0 (no result: ALOX15B inhib)
CS(=O)(=O)N1N=C(c2ccco2)CC1c1ccccc1 (stereo unspecified)	none (no result: ALOX15B inhib)
O=C(NC(=S)Nc1ccccc1N1CCCCC1)c1ccc(-c2cccc([N+](=O)[O-])c2)o1	ALOX15B inhib 25µM
N#Cc1c(NC(=S)NC(=O)c2ccccc2)sc2c1CCC2	none (no result: ALOX15B inhib)
CCc1cccc(CC)c1NC(=O)COC(=O)CCc1cc(OC)c(OC)c(OC)c1	none (no result: ALOX15B inhib)
CC(C)CN(CCCNC(=O)CC1Oc2ccccc2NC1=O)CC(C)C (stereo unspecified)	none
CCOc1ccccc1-c1c2cc(O)c(=O)cc-2oc2cc(O)c(O)cc12	PNC assembly inh -83 (no result: ALOX15B inhib)
COc1ccc(/C=C(\C#N)C(=O)OCC(=O)Nc2c(C)cccc2C(C)C)cc1	none (no result: ALOX15B inhib)
O=C(CSc1nnc(CCc2ccccc2)n1-c1ccc(Cl)cc1)NCc1ccccc1	none
Nc1ncnc2c1ncn2[C@@H]1O[C@@H](C(=O)NC2CC2)[C@H](O)[C@@H]1O	none (no result: PNC assembly inh)
COC(=O)c1ccc(OCC2c3cc(OC)c(OC)cc3CCN2C(=O)C2CC2)cc1 (stereo unspecified)	none
CCN(CC)C(c1ccc(F)cc1)c1nnnn1CC1CCCO1 (stereo unspecified)	PNC assembly inh inconclusive
COc1ccc(CCC(C)NC2C3CC4CC(C3)CC2C4)cc1 (stereo unspecified)	PNC assembly inh -108
Cc1cc(C(=O)NN)c2cc(Br)ccc2n1	none
COCCn1c(=O)c(-c2cc(F)cc(F)c2)nc2cnc(N3CCOCC3)nc21	none (no result: PNC assembly inh, 12-hLO inh)
CC(=O)c1cccc(NC(=O)c2ccc(NS(=O)(=O)c3c(C)noc3C)cc2)c1	none
C/C(=N\NC(=O)c1cccc(Cl)c1)C1C(=O)c2ccccc2C1=O	none (no result: ALOX15B inhib)
C[C@H](O)[C@@H]1C(=O)N2C(C(=O)O)=C(SCCN=CN)C[C@@H]12	none (no result: PNC assembly inh)
Cc1cc(C)nc(NC(=O)c2ccc(C)c([N+](=O)[O-])c2)n1	PNC assembly inh inconclusive
CC1Nc2ccccc2C(=O)N1NS(=O)(=O)c1ccccc1 (stereo unspecified)	none (no result: ALOX15B inhib)
COc1cc(NS(=O)(=O)c2ccc(NC(=O)c3ccco3)cc2)nc(OC)n1	PNC assembly inh -82.2
C=CCN1CCc2c(cc(O)c(O)c2Br)[C@H](c2ccccc2)C1	ALOX15B inhib inconclusive (no result: PNC assembly inh)
c1ccc(-c2ccc(-c3ccc(C4=NCCN4)cc3)o2)cc1	none (no result: PNC assembly inh)
COc1ccc(OC)c2sc(NC(=O)CCSc3ccccc3)nc12	PNC assembly inh -88
C=Cc1ccccc1C=C	none (no result: PNC assembly inh)
COc1cc(/C=N/N(C)c2ccccc2)cc(Cl)c1O	PNC assembly inh inconclusive, 12-hLO inh inconclusive, ALOX15B inhib 10µM
Cn1c(C(=O)OCC(=O)NCc2cccs2)cc2sccc21	none
O=C(N/C(=C\c1cccc([N+](=O)[O-])c1)C(=O)N1CCCCC1)c1cccs1	none
c1ccc(-c2cccc(N3CCC4(CCNCC4)CC3)c2)cc1	none (no result: PNC assembly inh)

Screening data as filed in PubChem BioAssay.
